Screening data (PubChem BioAssay)
Most compounds without a hit are left out; they make up all but 3.5% or so of the library.
UGM FP inh = blocks M. tuberculosis UGM enzyme; purified UGM, fluorescence polarization probe displacement; inhibition, % at 10 µM; 320,000 tested, 0.06% active; AID 504406; in the data active = inhibition above about 10%, passing the limit was not always enough
Mtb FBA inh = inhibits M. tuberculosis FBA enzyme | P9WQA3 | purified M. tuberculosis FBA, fluorescence read-out | inhibition, % at 1 µM | 360,000 tested, 2.3% active | AID 588726; in the data active = inhibition above about 27%
Target sequence (P9WQA3 whole entry, looked up): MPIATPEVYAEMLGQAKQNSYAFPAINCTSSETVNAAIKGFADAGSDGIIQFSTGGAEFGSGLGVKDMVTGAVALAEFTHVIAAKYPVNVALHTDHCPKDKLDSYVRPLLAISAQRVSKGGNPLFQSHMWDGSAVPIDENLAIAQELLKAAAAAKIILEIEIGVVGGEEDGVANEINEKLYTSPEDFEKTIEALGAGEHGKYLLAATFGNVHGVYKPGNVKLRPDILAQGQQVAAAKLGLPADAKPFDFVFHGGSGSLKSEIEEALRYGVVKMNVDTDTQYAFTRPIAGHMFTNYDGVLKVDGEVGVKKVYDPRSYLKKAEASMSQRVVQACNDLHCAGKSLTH
Rv3671c protease = Rv3671c (M. tuberculosis) protease inhibition | inhibition, % at 5.96 µM | 320,000 tested, 0.048% active | AID 2606; in the data active = inhibition above about 38%;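 note: extracellular domain of Rv3671c used as enzyme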
Mtb bLac sens = beta-lactam sensitization of Mtb H37Rv. 330,000 tested, 0.27% active. inhibition, % at 25 µM. AID 434955. M. tuberculosis H37Rv growth with meropenem, percent inhibition;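 note: growth measured after seven days incubation then overnight dye step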
GDH-TPI counter-1 = GDH-TPI coupled enzyme inhibition counter-screen. GDH-TPI coupled enzyme counterscreen, NADH absorbance. inhibition, % at 4.8 µM. 360,000 tested, 1.2% active. AID 588335; in the data active = inhibition above about 30%
Mtb FBA inh conf = confirmation of M. tuberculosis fructose-bisphosphate aldolase inhibitors. shares compounds with Mtb FBA inh. purified M. tuberculosis FBA, fluorescence read-out. inhibition, % at 1 µM. 5,600 tested, 78% active; in the data active = inhibition above about 27%
GDH-TPI counter-2 = counter-screen for M. tuberculosis FBA inhibitors: GDH-TPI coupled enzyme inhibition; inhibition, % at 1 µM; GDH-TPI coupled enzyme counterscreen, fluorescence; 5,600 tested, 81% active; shares compounds with Mtb FBA inh; in the data active = inhibition above about 10%
GDH-TPI DR = GDH-TPI dose response counter-screen for Mtb FBA; shares compounds with Mtb FBA inh; GDH-TPI coupled enzyme assay, fluorescence, artifact counterscreen; IC50, µM; 170 tested, 79% active; AID 652145
Hits are given with their value. Unless noted, the rule behind the calls is not given here.

Results for COc1ccc(C2CC(c3ccccc3)=NN2c2ccc(Cl)c(C(=O)O)c2)cc1 (stereo not given) ?
UGM FP inh: inactive; Mtb FBA inh: 86; Rv3671c protease: inactive; Mtb bLac sens: inactive; GDH-TPI counter-1: inactive; Mtb FBA inh conf: active; GDH-TPI counter-2: active

Results for CCN(C(=O)COC(=O)c1cc2ccccc2cc1O)C1CCS(=O)(=O)C1 (stereo not given) ?
UGM FP inh: inactive; Mtb FBA inh: inactive; Rv3671c protease: inactive; Mtb bLac sens: inactive; GDH-TPI counter-1: inactive

Results for COC(=O)/C(=C/Nc1cccc2ccccc12)[N+](=O)[O-] ?
UGM FP inh: inactive; Mtb FBA inh: 73.9; Rv3671c protease: inactive; Mtb bLac sens: inactive; GDH-TPI counter-1: inactive; Mtb FBA inh conf: 98.3; GDH-TPI counter-2: 80.1

Results for COc1ccc(CC(NC(C)=O)C(=O)NC2CCN(C(=O)c3ccccc3F)CC2)cc1 (stereo not given) ?
UGM FP inh: inactive; Mtb FBA inh: inactive; Rv3671c protease: inactive; Mtb bLac sens: inactive; GDH-TPI counter-1: inactive

How did COc1ccc(-c2cc(C(F)F)n3ncc(C(=O)N4CCN(C(=O)c5ccco5)CC4)c3n2)cc1 do in these assays?
UGM FP inh: inactive; Mtb FBA inh: inactive; Rv3671c protease: inactive; Mtb bLac sens: inactive; GDH-TPI counter-1: inactive

What do the screens show for `CCCC12CN3CC(C)(CN(C1)C3c1ccco1)C2=O` (stereo not given)?
UGM FP inh: inactive; Mtb FBA inh: inactive; Rv3671c protease: inactive; Mtb bLac sens: inactive; GDH-TPI counter-1: inactive

Results for O=C1NC(=O)c2cc(NC(=O)C3CCCO3)ccc21 (stereo not given) ?
UGM FP inh: inactive; Mtb FBA inh: 37.7; Rv3671c protease: inactive; Mtb bLac sens: inactive; GDH-TPI counter-1: inactive; Mtb FBA inh conf: inactive; GDH-TPI counter-2: inactive; GDH-TPI DR: 4.23

How did COc1ccc(CN2CCc3cc(OC)c(OC)cc3C2)cc1O do in these assays?
UGM FP inh: inactive; Mtb FBA inh: inactive; Rv3671c protease: inactive; Mtb bLac sens: inactive; GDH-TPI counter-1: inactive

What do the screens show for `COc1ccc(CCNC(=O)COc2ccc(S(=O)(=O)N3CCOCC3)cc2C)cc1`?
UGM FP inh: inactive; Mtb FBA inh: 105; Rv3671c protease: inactive; Mtb bLac sens: inactive; GDH-TPI counter-1: inactive; Mtb FBA inh conf: 126; GDH-TPI counter-2: 104

What do the screens show for `O=C(O)c1ccc(-c2nc(-c3ccccc3)c(-c3cccs3)[nH]2)cc1`?
UGM FP inh: inactive; Mtb FBA inh: 47; Rv3671c protease: inactive; Mtb bLac sens: inactive; GDH-TPI counter-1: inactive; Mtb FBA inh conf: 75; GDH-TPI counter-2: 54

How did COc1ccc(-c2nc3ccccc3n2Cc2ccc(C)cc2)cc1 do in these assays?
UGM FP inh: inactive; Mtb FBA inh: inactive; Rv3671c protease: inactive; Mtb bLac sens: inactive; GDH-TPI counter-1: inactive

How did COc1cccc(NC(=O)COC(=O)c2ccccc2C(=O)N2CCN(c3ccccc3)CC2)c1 do in these assays?
UGM FP inh: inactive; Mtb FBA inh: inactive; Rv3671c protease: inactive; Mtb bLac sens: inactive; GDH-TPI counter-1: inactive

What do the screens show for `Cc1ccccc1NC(=O)Cn1c(C)nc2ccc(N)cc2c1=O`?
UGM FP inh: inactive; Mtb FBA inh: 61; Rv3671c protease: inactive; Mtb bLac sens: inactive; GDH-TPI counter-1: inactive; Mtb FBA inh conf: inactive; GDH-TPI counter-2: inactive; GDH-TPI DR: 2.8

What do the screens show for `CC(=O)Oc1ccc(Cl)cc1/C=C/c1ccc2ccccc2n1`?
UGM FP inh: inactive; Mtb FBA inh: inactive; Rv3671c protease: inactive; Mtb bLac sens: inactive; GDH-TPI counter-1: inactive

What do the screens show for `COc1ccc(N2CC(NS(=O)(=O)c3cccnc3)CC2=O)cc1OC` (stereo not given)?
UGM FP inh: inactive; Mtb FBA inh: 30; Rv3671c protease: inactive; Mtb bLac sens: inactive; GDH-TPI counter-1: inactive; Mtb FBA inh conf: 106; GDH-TPI counter-2: 77

Results for Cc1ccc(-n2c(C)cc(/C=N/NC(=O)c3ccc(CN4CCOCC4)cc3)c2C)cc1 ?
UGM FP inh: inactive; Mtb FBA inh: inactive; Rv3671c protease: inactive; Mtb bLac sens: inactive; GDH-TPI counter-1: inactive

What do the screens show for `CC(NC(=O)c1ccc(C(=O)c2ccccc2)cc1)c1ccc(S(N)(=O)=O)cc1` (stereo not given)?
Mtb FBA inh: inactive; GDH-TPI counter-1: inactive

How did CCc1ccn2cc(-c3ccc4c(c3)OCO4)nc2c1 do in these assays?
UGM FP inh: inactive; Mtb FBA inh: 91.3; Rv3671c protease: inactive; Mtb bLac sens: inactive; GDH-TPI counter-1: inactive; Mtb FBA inh conf: 64.9; GDH-TPI counter-2: 43.2

Results for Cc1ccc(C(C(=O)NC2CCCCC2)N(Cc2cccnc2)C(=O)c2csnn2)cc1 (stereo not given) ?
UGM FP inh: inactive; Mtb FBA inh: inactive; Rv3671c protease: inactive; Mtb bLac sens: inactive; GDH-TPI counter-1: inactive

How did C/C(=N/N=C/c1ccc(N(C)C)cc1)c1ccccc1 do in these assays?
UGM FP inh: inactive; Mtb FBA inh: inactive; Rv3671c protease: inactive; Mtb bLac sens: inactive; GDH-TPI counter-1: inactive

What do the screens show for `COc1cccc(/C=N\NC(C)=O)c1OC/C=C/c1ccccc1`?
UGM FP inh: inactive; Mtb FBA inh: inactive; Mtb bLac sens: inactive; GDH-TPI counter-1: inactive

How did CCCCn1c(N)c(C(=O)OCCOC)c2nc3ccccc3nc21 do in these assays?
UGM FP inh: inactive; Mtb FBA inh: 54.9; Rv3671c protease: inactive; Mtb bLac sens: inactive; GDH-TPI counter-1: inactive; Mtb FBA inh conf: 31.2; GDH-TPI counter-2: 17.2

Results for NC(=O)N/N=C/c1ccc2cccc(OCc3ccccc3)c2n1 ?
UGM FP inh: inactive; Mtb FBA inh: 57; Rv3671c protease: inactive; Mtb bLac sens: inactive; GDH-TPI counter-1: inactive; Mtb FBA inh conf: 173; GDH-TPI counter-2: 138

How did CC(C)Cc1nc2oc3c(NCC(C)O)ncnc3c2c2c1CCCC2 (stereo not given) do in these assays?
UGM FP inh: inactive; Mtb FBA inh: 60; Rv3671c protease: inactive; Mtb bLac sens: inactive; GDH-TPI counter-1: inactive; Mtb FBA inh conf: active; GDH-TPI counter-2: active

How did O=C(CSc1nc2nc(-c3cccs3)cc(C(F)(F)F)c2c(=O)[nH]1)Nc1ccc(F)c(F)c1 do in these assays?
UGM FP inh: inactive; Mtb FBA inh: inactive; Rv3671c protease: inactive; Mtb bLac sens: inactive; GDH-TPI counter-1: inactive

How did Clc1ccc(CNc2cnccn2)cc1 do in these assays?
UGM FP inh: inactive; Mtb FBA inh: 71; Rv3671c protease: inactive; Mtb bLac sens: inactive; GDH-TPI counter-1: inactive; Mtb FBA inh conf: 125; GDH-TPI counter-2: 92

What do the screens show for `O=C(COc1ccc2c(c1)oc(=O)c1ccccc12)NCC1CCC(C(=O)O)CC1` (stereo not given)?
UGM FP inh: inactive; Mtb FBA inh: 34; Rv3671c protease: inactive; Mtb bLac sens: inactive; GDH-TPI counter-1: inactive; Mtb FBA inh conf: 90; GDH-TPI counter-2: 54

What do the screens show for `COc1ccccc1Oc1coc2c(CN3CCN(C)CC3)c(O)ccc2c1=O`?
UGM FP inh: inactive; Mtb FBA inh: 80.4; Rv3671c protease: inactive; Mtb bLac sens: inactive; GDH-TPI counter-1: inactive; Mtb FBA inh conf: 90.6; GDH-TPI counter-2: 72.7

How did O=C(NNC(=O)C1CCC(C(=O)NNC(=O)c2cccs2)CC1)c1cccs1 (stereo not given) do in these assays?
UGM FP inh: inactive; Mtb FBA inh: inactive; Rv3671c protease: inactive; Mtb bLac sens: inactive; GDH-TPI counter-1: inactive
